What all share (conditions): mRNA level, 48 h; actives raise or lower the signal
Read-out in experiment [1]: Bcl-2 (BAD) gene, BAD (gene 572)
As to the kind of experiment: LTEA_HepaRG_BAD: Life Technologies and Expression Analysis (LTEA) Assay for Bcl-2 (BAD) gene using HepaRG (AID 2283469). The gist of the method: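 HepaRG, 48 h exposure, 8-pt half-log curve from 100 uM in 0.5% DMSO, duplicates. Readout: TaqMan qRT-PCR for BAD mRNA, housekeeping-normalised (ACTB/GAPDH/POLR2A); gain or loss fitted against DMSO baseline.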

Read-out in experiment [2]: Bcl-2 (BAX) gene, BAX (gene 581)
Briefly: LTEA_HepaRG_BAX: Life Technologies and Expression Analysis (LTEA) Assay for Bcl-2 (BAX) gene using HepaRG (AID 2283470). The gist of the method: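 qRT-PCR read-out of BAX mRNA, normalized to three housekeeping genes, after 48 h chemical exposure of human HepaRG cells in serum-free induction medium; eight-point half-log series, top 100 uM, 0.5% DMSO vehicle; bidirectional fit versus DMSO.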

Read-out in experiment [3]: adenosine kinase (ADK) gene, ADK (gene 132)
As to the kind of experiment: LTEA_HepaRG_ADK: Life Technologies and Expression Analysis (LTEA) Assay for adenosine kinase (ADK) gene using HepaRG (AID 2283471). The procedure, abridged: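 ADK expression quantified by qRT-PCR, normalised to three housekeeping genes, after 48 h exposure of HepaRG cells to eight concentrations (top 100 uM, half-log steps, duplicate, 0.5% DMSO). Up- or down-regulation fitted relative to vehicle.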

Read-out in experiment [4]: Alpha-fetoprotein (AFP) gene, AFP (gene 174)
Briefly: LTEA_HepaRG_AFP: Life Technologies and Expression Analysis (LTEA) Assay for Alpha-fetoprotein (AFP) gene using HepaRG (AID 2283472). The gist of the method:
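qRT-PCR (Fluidigm TaqMan) readout of AFP transcript, normalized to three housekeeping genes, fitted bidirectionally against 0.5% DMSO baseline. HepaRG cells received chemicals for 48 h in serum-free induction medium, top concentration 100 uM, half-log steps.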

Read-out in another experiment: BCL2L11 (gene 10018)
Briefly: LTEA_HepaRG_BCL2L11: Life Technologies and Expression Analysis (LTEA) Assay for Bcl-2 (BCL2L11) gene using HepaRG (AID 2283473). The procedure, abridged:
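BCL2L11 transcript levels are measured by Fluidigm qRT-PCR, normalized to three housekeeping genes. HepaRG cultures were plated 48 h, then treated 48 h with test chemical (top 100 uM, half-log, 0.5% DMSO vehicle); curves were fitted bidirectionally against DMSO.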

Read-out in experiment [5]: Apolipoprotein A-V (APOA5) gene, APOA5 (gene 116519)
As to the kind of experiment: LTEA_HepaRG_APOA5: Life Technologies and Expression Analysis (LTEA) Assay for Apolipoprotein A-V (APOA5) gene using HepaRG (AID 2283474). The procedure, abridged:
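APOA5 transcript levels were quantified by qRT-PCR, normalized to three housekeeping genes, after 48 h chemical treatment of HepaRG cells (8 points, 100 uM maximum, half-log steps, 0.5% DMSO). Curves fitted in both directions against vehicle.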

Read-out in experiment [6]: Apoptosis regulator Bcl-2 (Homo sapiens) (UniProt P10415)
As to the kind of experiment: LTEA_HepaRG_BCL2: Life Technologies and Expression Analysis (LTEA) Assay for Bcl-2 gene using HepaRG (AID 2283475). The procedure, abridged: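 qRT-PCR read-out (Fluidigm TaqMan) of BCL2 transcript, normalised to three housekeeping genes, after 48 h chemical exposure of HepaRG cells; 8-point half-log series, top 100 uM, 0.5% DMSO vehicle. Gain or loss of signal fitted relative to DMSO baseline.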

Read-out in experiment [7]: Bcl-2 (BID) gene, BID (gene 637)
As to the kind of experiment: LTEA_HepaRG_BID: Life Technologies and Expression Analysis (LTEA) Assay for Bcl-2 (BID) gene using HepaRG (AID 2283476). The procedure, abridged: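 HepaRG, 48 h exposure, 8-pt half-log series, top 100 uM, 0.5% DMSO vehicle, duplicates. Readout: BID mRNA by TaqMan qRT-PCR; housekeeping-normalized; bidirectional curve fit vs DMSO baseline.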

Read-out in the next experiment: Caspase-3 (Homo sapiens) (UniProt P42574)
Briefly: LTEA_HepaRG_CASP3: Life Technologies and Expression Analysis (LTEA) Assay for cysteine-aspartic acid protease (CASP3) using HepaRG (AID 2283477). The gist of the method: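 Expression of CASP3 was quantified by TaqMan qRT-PCR against three housekeeping genes (ACTB, GAPDH, POLR2A), bidirectionally versus 0.5% DMSO. HepaRG cultures received compounds in duplicate, top 100 uM with half-log steps, for 48 h in serum-free induction medium.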

Read-out in experiment [8]: Cytochrome P450 (CYP24A1), CYP24A1 (gene 1591)
As to the kind of experiment: LTEA_HepaRG_CYP24A1: Life Technologies and Expression Analysis (LTEA) Assay for Cytochrome P450 (CYP24A1) using HepaRG (AID 2283478). The procedure, abridged: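 mRNA of CYP24A1 quantified by TaqMan qRT-PCR (ACTB/GAPDH/POLR2A normalization) after 48 h chemical exposure of HepaRG cells, top concentration 100 uM, half-log steps, 0.5% DMSO vehicle, duplicates. Curves fitted bidirectionally against DMSO baseline.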

Read-out in experiment [9]: Cytochrome P450 (CYP1A2), CYP1A2 (gene 1544)
As to the kind of experiment: LTEA_HepaRG_CYP1A2: Life Technologies and Expression Analysis (LTEA) Assay for Cytochrome P450 (CYP1A2) using HepaRG (AID 2283479). The procedure, abridged: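 CYP1A2 transcript measured by TaqMan qRT-PCR against three housekeeping genes after 48-hour chemical exposure of HepaRG cells. Eight-point half-log series topping at 100 uM in 0.5% DMSO, duplicates; gain or loss fitted relative to vehicle.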

Read-out in experiment [10]: cysteine-aspartic acid protease (CASP8), CASP8 (gene 841)
Briefly: LTEA_HepaRG_CASP8: Life Technologies and Expression Analysis (LTEA) Assay for cysteine-aspartic acid protease (CASP8) using HepaRG (AID 2283480). The procedure, abridged:
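qRT-PCR readout of CASP8 mRNA, normalized to three housekeeping genes, after 48 h chemical exposure of HepaRG cells; 8-point half-log series, top 100 uM, 0.5% DMSO vehicle. Bidirectional curve fitting against DMSO baseline.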

Read-out in experiment [11]: Cytochrome P450 (CYP2B6), CYP2B6 (gene 1555)
Briefly: LTEA_HepaRG_CYP2B6: Life Technologies and Expression Analysis (LTEA) Assay for Cytochrome P450 (CYP2B6) using HepaRG (AID 2283481). The gist of the method:
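CYP2B6 transcript level quantified by qRT-PCR against three housekeeping genes, fitted bidirectionally relative to DMSO. HepaRG cultures received chemicals for 48 h, 8-point half-log series from 100 uM in 0.5% DMSO, duplicate wells, serum-free induction medium.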

Read-out in experiment [12]: Cytochrome P450 2C19 (Homo sapiens) (UniProt P33261)
As to the kind of experiment: LTEA_HepaRG_CYP2C19: Life Technologies and Expression Analysis (LTEA) Assay for CYP2C19 using HepaRG (AID 2283482). The gist of the method:
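CYP2C19 transcript levels by qRT-PCR, normalized to three housekeeping genes, in HepaRG cells after 48 h chemical exposure. Eight-point half-log series topping at 100 uM, 0.5% DMSO vehicle. Increases and decreases both fitted against DMSO.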

Read-out in the next experiment: CYP2C8 (gene 1558)
Briefly: LTEA_HepaRG_CYP2C8: Life Technologies and Expression Analysis (LTEA) Assay for CYP2C8 using HepaRG (AID 2283483). The procedure, abridged:
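HepaRG (human liver line), 48 h chemical exposure, 8-pt half-log series from 100 uM, 0.5% DMSO vehicle. Readout: CYP2C8 transcript by qRT-PCR, housekeeping-normalized. Bidirectional fit vs DMSO baseline.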

Read-out in another experiment: CYP2E1 (gene 1571)
As to the kind of experiment: LTEA_HepaRG_CYP2E1: Life Technologies and Expression Analysis (LTEA) Assay for CYP2E1 using HepaRG (AID 2283485). The procedure, abridged:
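CYP2E1 transcript was measured by TaqMan qRT-PCR in human HepaRG cultures after 48 h chemical exposure (top 100 uM, half-log steps, 0.5% DMSO vehicle). Housekeeping-gene normalization; gain or loss fitted relative to DMSO baseline.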

Read-out in another experiment: CYP4A11 (gene 1579)
Briefly: LTEA_HepaRG_CYP4A11: Life Technologies and Expression Analysis (LTEA) Assay for CYP4A11 using HepaRG (AID 2283486). The gist of the method:
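Readout is CYP4A11 transcript level by qRT-PCR, normalized to three housekeeping genes and fitted bidirectionally against 0.5% DMSO. Human HepaRG cells were treated 48 h, in duplicate, with an 8-point half-log series topping at 100 uM.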

Read-out in experiment [13]: Cytochrome P450 3A4 (Homo sapiens) (UniProt P08684)
Briefly: LTEA_HepaRG_CYP3A4: Life Technologies and Expression Analysis (LTEA) Assay for CYP3A4 using HepaRG (AID 2283487). The procedure, abridged:
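Differentiated HepaRG cells, plated 48 h, then dosed 48 h in serum-free induction medium with 0.5% DMSO, 8 half-log concentrations up to 100 uM, duplicate. CYP3A4 mRNA by qRT-PCR, normalized to ACTB/GAPDH/POLR2A; bidirectional fit versus DMSO.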

Read-out in experiment [14]: DNA damage-inducible transcript 3 (DDIT3), DDIT3 (gene 1649)
Briefly: LTEA_HepaRG_DDIT3: Life Technologies and Expression Analysis (LTEA) Assay for DNA damage-inducible transcript 3 (DDIT3) using HepaRG (AID 2283488). The gist of the method:
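qRT-PCR readout (Fluidigm TaqMan), housekeeping-normalized to ACTB, GAPDH, POLR2A. HepaRG cells, 48 h exposure, 8-point half-log series from 100 uM in 0.5% DMSO, duplicates. Gain or loss of signal fitted against DMSO baseline.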

Read-out in another experiment: CYP2C9 (gene 1559)
Briefly: LTEA_HepaRG_CYP2C9: Life Technologies and Expression Analysis (LTEA) Assay for CYP2C9 using HepaRG (AID 2283484). The procedure, abridged:
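HepaRG, 48 h dosing, 8-pt half-log series, top 100 uM, 0.5% DMSO vehicle. Read-out: CYP2C9 transcript by TaqMan qRT-PCR, housekeeping-normalized (ACTB/GAPDH/POLR2A). Gain or loss fitted vs DMSO baseline.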

Calls of active or inactive are those of the source. Rule for the calls: active = hit-call score of the fitted dose curve at least 0.9, where 1 is the maximum; inactive = score below 0.9.

Cytochrome P450 3A4 (Homo sapiens), sequence (P08684 whole entry, looked up): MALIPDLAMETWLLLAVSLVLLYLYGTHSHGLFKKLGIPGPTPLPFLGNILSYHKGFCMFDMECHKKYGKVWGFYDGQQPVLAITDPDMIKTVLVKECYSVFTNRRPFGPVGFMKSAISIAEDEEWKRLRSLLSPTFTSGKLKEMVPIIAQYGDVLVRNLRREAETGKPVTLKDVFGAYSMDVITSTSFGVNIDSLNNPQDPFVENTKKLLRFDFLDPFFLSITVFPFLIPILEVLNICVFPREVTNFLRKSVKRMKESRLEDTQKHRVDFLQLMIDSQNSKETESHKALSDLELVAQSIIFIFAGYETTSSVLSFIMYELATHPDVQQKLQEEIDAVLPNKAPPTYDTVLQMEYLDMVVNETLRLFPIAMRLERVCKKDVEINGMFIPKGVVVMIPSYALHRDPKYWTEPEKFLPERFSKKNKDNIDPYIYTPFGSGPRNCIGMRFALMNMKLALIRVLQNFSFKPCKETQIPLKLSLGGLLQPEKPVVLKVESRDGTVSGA
Cytochrome P450 2C19 (Homo sapiens), sequence (P33261 whole entry, looked up): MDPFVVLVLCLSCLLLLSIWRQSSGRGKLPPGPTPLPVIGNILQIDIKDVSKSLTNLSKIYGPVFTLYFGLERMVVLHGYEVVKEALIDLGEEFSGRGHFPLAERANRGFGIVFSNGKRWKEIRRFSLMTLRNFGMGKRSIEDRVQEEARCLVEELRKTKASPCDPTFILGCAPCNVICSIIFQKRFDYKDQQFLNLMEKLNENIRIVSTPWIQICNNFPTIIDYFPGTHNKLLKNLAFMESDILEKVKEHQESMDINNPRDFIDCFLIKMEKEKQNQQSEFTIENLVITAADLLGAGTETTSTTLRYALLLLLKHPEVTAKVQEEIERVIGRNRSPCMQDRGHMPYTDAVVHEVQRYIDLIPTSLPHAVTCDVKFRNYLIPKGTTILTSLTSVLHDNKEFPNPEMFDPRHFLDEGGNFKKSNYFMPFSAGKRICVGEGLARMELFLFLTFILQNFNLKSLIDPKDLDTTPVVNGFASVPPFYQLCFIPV
Caspase-3 (Homo sapiens), sequence (P42574 whole entry, looked up): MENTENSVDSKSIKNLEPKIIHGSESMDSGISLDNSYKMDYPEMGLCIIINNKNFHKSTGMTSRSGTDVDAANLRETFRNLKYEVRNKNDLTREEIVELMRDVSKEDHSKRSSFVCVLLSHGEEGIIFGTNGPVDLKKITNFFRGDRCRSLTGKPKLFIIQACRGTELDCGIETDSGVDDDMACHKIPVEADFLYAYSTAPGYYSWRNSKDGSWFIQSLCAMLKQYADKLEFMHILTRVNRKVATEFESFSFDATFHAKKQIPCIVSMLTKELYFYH
Apoptosis regulator Bcl-2 (Homo sapiens), sequence (P10415 whole entry, looked up): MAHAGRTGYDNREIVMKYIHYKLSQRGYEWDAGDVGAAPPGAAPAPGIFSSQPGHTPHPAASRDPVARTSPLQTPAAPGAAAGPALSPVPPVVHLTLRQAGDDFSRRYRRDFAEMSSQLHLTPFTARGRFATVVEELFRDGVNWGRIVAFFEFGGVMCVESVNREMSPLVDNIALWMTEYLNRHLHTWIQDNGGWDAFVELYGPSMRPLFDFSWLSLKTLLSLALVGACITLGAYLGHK

What is called AC50 is the concentration giving half of the maximal activity seen. Consider `Cc1oc(-c2ccccc2)nc1CCOc1cccc2c1ccn2CCC(=O)O`, for which the molecule was called inactive (in [1]; in experiment [3]; in experiment [7]; with Caspase-3 (Homo sapiens); in [8]; in experiment [9]). The AC50 in experiment [2] is 50 µM (active); in experiment [4], 80.8 µM (active); with BCL2L11 (gene 10018) it was 14.1 µM (active); in experiment [5], 80.7 µM (active); in [6] it was 86.3 µM (active); in [10], 50 µM (active). Further, the AC50 in experiment [11] was 88.5 µM (active); in experiment [12], 83.4 µM (active); with CYP2C8 (gene 1558) it was 80.5 µM (active); in the experiment with CYP2E1 (gene 1571) it was 62.6 µM (active); in the experiment with CYP4A11 (gene 1579), 85.9 µM (active); in experiment [13], 80.1 µM (active). Besides, in experiment [14], the AC50 was 79.2 µM (active).

For `CCc1c(C(=O)NN2CCCCC2)nn(-c2ccc(Cl)cc2Cl)c1-c1ccc(Br)cc1`, the outcome in experiment [1], in experiment [3], in experiment [7], in experiment [8] and in experiment [10] was inactive. For the same molecule, the AC50 in experiment [2] is 27.3 µM (active); in experiment [4] it was 25.1 µM (active); with BCL2L11 (gene 10018), 7.59 µM (active); in experiment [5], 42 µM (active); in experiment [6], 20 µM (active); with Caspase-3 (Homo sapiens), 50 µM (active). Also, the AC50 in experiment [9] was 91.8 µM (active); in experiment [11] it was 30 µM (active); in experiment [12], 34.6 µM (active); with CYP2C8 (gene 1558), 23.6 µM (active); in the experiment with CYP2E1 (gene 1571), 22.4 µM (active); with CYP4A11 (gene 1579), 15.9 µM (active). Besides, the AC50 in [13] is 31.7 µM (active); in experiment [14] it was 32.5 µM (active).

As for `NC(=O)Cn1c(=O)cc(CCN2CCN(c3nccc4sccc34)CC2)c2ccc(F)cc21`, the outcome (in experiment [1]; in experiment [3]; with BCL2L11 (gene 10018); in [5]; in [7]; with Caspase-3 (Homo sapiens)) was inactive. Moreover, the molecule was called inactive (in experiment [8]; in experiment [9]; in [10]; in experiment [12]; with CYP2C8 (gene 1558)). Moreover, the AC50 in experiment [2] was 29 µM (active); in experiment [4], 50 µM (active); in experiment [6], 50 µM (active); in the experiment with CYP2C9 (gene 1559), 78 µM (active); in the experiment with CYP2E1 (gene 1571), 87.6 µM (active); with CYP4A11 (gene 1579), 65.4 µM (active). Besides, the figures for the AC50 in [13] and in [14] were 5.56 µM (active) and 65.2 µM (active), respectively.

The values are drawn from PubChem BioAssay (EPA / NIEHS).
